# PubChem BioAssay (NCI)
# Compounds without any hit were thinned out: in the full panel of roughly 79,000, 15% have a hit. A number with no mark means an inactive call. The source made the active and inactive calls. Cut-off read from the data, not from the text of the source: active = growth inhibition above about 70%; inactive = the rest.
# Assays:
# [1] = NCI Yeast Anticancer Drug Screen. Data for the rad50 strain (AID 155);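 note: 0% = growth of vehicle-only cultures of the same strain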; conditions: S. cerevisiae rad50 strain growth inhibition, active compounds read high
# Method in brief: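 Compounds were tested on a yeast strain with an engineered DNA damage repair alteration; the reported value is growth inhibition normalised to vehicle treatment.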
# [2] = NCI Yeast Anticancer Drug Screen. Data for the mec2-1 strain (AID 157); conditions: S. cerevisiae mec2-1 strain, active compounds read high
# Method in brief: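 Readout is yeast growth inhibition, normalised to vehicle-treated controls, in the mec2-1 strain exposed to compound.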
# [3] = NCI Yeast Anticancer Drug Screen. Data for the sgs1 mgt1 strain (AID 161);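 note: 0% = growth of cultures given vehicle only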; conditions: S. cerevisiae sgs1 mgt1 strain, active compounds read high
# Method in brief: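 Percent growth inhibition was derived by comparing compound-exposed mutant yeast with vehicle-exposed cultures. The strain carries alterations in DNA damage repair.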
# [4] = NCI Yeast Anticancer Drug Screen. Data for the cln2 rad14 strain (AID 165);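 note: 0% = growth equal to vehicle treated cultures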; conditions: S. cerevisiae cln2 rad14 strain, active compounds read high
# Method in brief: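 Relative to vehicle controls, growth inhibition of compound-treated cln2 rad14 yeast was recorded.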
# [5] = NCI Yeast Anticancer Drug Screen. Data for the bub3 strain (AID 167); conditions: S. cerevisiae bub3 mutant strain, active compounds read high
# Method in brief: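 Growth of a checkpoint-deficient yeast mutant is measured after compound exposure. Values represent inhibition relative to vehicle.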
# [6] = NCI Yeast Anticancer Drug Screen. Data for the mlh1 rad18 strain (AID 175); conditions: S. cerevisiae mlh1 rad18 strain growth inhibition, active compounds read high
# Method in brief: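 Test agents were incubated with a yeast strain of defined genotype (DNA damage repair defect). Inhibition of growth was derived by comparison with vehicle-exposed cultures.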
# [7] = at 5.0 µM (retest, dose inferred, filed as 0.5)
# [8] = at 50.0 µM (retest, dose inferred, filed as 5.0)
Structure (SMILES),"growth inhibition [1, 7]","growth inhibition [1, 8]",growth inhibition ([1]; at 50.0 µM),"growth inhibition [2, 7]","growth inhibition [2, 8]",growth inhibition ([2]; at 50.0 µM),"growth inhibition [3, 7]","growth inhibition [3, 8]",growth inhibition ([3]; at 50.0 µM),"growth inhibition [4, 7]","growth inhibition [4, 8]",growth inhibition ([4]; at 50.0 µM),"growth inhibition [5, 7]","growth inhibition [5, 8]",growth inhibition ([5]; at 50.0 µM),"growth inhibition [6, 7]","growth inhibition [6, 8]",growth inhibition ([6]; at 50.0 µM)
CCOC(=O)C(Br)C(Br)c1cccc([N+](=O)[O-])c1 (configuration not stated),97% (active),99% (active),99.7% (active),93% (active),100% (active),99.8% (active),99% (active),100% (active),99.7% (active),92% (active),99% (active),98% (active),98% (active),99% (active),99.5% (active),98% (active),99% (active),99.6% (active)
CCOC(=O)c1c(Cl)c(CC)c(N=[N+]=[N-])n2c1nc1ccccc12,8%,73% (active),58.9%,8%,79% (active),56.9%,10%,73% (active),60.1%,0%,63%,69.6%,1%,74% (active),55%,9%,80% (active),64.6%
CCC1(C)CCC2(C)C(CCC3C4(C)CCCC32OC4=O)C1 (configuration not stated),16%,93% (active),97.5% (active),-2%,96% (active),94.3% (active),2%,97% (active),96.8% (active),-9%,92% (active),91.9% (active),15%,98% (active),96.2% (active),-10%,92% (active),92.2% (active)
O=S(O)CCCCCSSc1ccccc1,-1%,12%,22.9%,4%,40%,12.1%,3%,36%,30.1%,-9%,14%,50.5%,11%,73% (active),74.5% (active),4%,31%,48.9%
O=NN(CCCl)C(=O)Oc1cc(Cl)c(Cl)cc1Cl,71% (active),98% (active),87.8% (active),79% (active),100% (active),92.7% (active),84% (active),100% (active),92.7% (active),37%,99% (active),90.5% (active),48%,100% (active),92% (active),96% (active),99% (active),91% (active)
C=C1C[C@@]2(OC)OCC[C@H]3C(C)=CCC(C1=O)[C@]32C(=O)OC (some centres not stated),12%,96% (active),98.5% (active),15%,98% (active),92.7% (active),15%,98% (active),99.1% (active),6%,93% (active),96.8% (active),-5%,98% (active),98.7% (active),4%,97% (active),99% (active)
COC(=O)[C@@]12OC[C@]34[C@H]([C@@H](O)[C@@H]1O)[C@@]1(C)[C@H](O)C(=O)C=C(C)[C@@H]1C[C@H]3OC(=O)C(OC(C)=O)[C@@H]24 (some centres not stated),36%,98% (active),91% (active),35%,98% (active),89.3% (active),30%,98% (active),87.8% (active),43%,99% (active),90.5% (active),19%,98% (active),90.5% (active),34%,99% (active),90.8% (active)
COC(=O)Nc1nc2ccc(C(=O)c3ccccc3)cc2[nH]1,0%,-9%,55%,3%,-7%,46.9%,-1%,-5%,43.8%,-1%,-24%,45%,10%,16%,71.5% (active),1%,17%,67.5%
Cc1cccc(Nc2c3c(nc4ccccc24)CCCCC3)c1,0%,89% (active),90% (active),-2%,79% (active),28.1%,-2%,85% (active),86.8% (active),-3%,53%,66.9%,-1%,92% (active),27.1%,-5%,83% (active),93.2% (active)
CC(NNC(=S)N(C)C1CCCCC1)c1cc2ccccc2cn1 (configuration not stated),48%,92% (active),86.8% (active),55%,94% (active),75.3% (active),97% (active),94% (active),85.5% (active),94% (active),92% (active),79.8% (active),94% (active),95% (active),84% (active),51%,93% (active),83% (active)
Nc1ccc(/C=C/c2ccccc2)cc1,3%,61%,87.5% (active),-9%,33%,80.3% (active),-2%,47%,81.5% (active),-10%,45%,82.8% (active),-2%,44%,95.5% (active),3%,73% (active),94% (active)
O=[N+]([O-])c1cc(I)c(O)c(/C=N/NS(=O)(=O)c2ccc(Cl)cc2)c1,-3%,11%,88.5% (active),-8%,1%,75.1% (active),-1%,17%,77.7% (active),-9%,-1%,62.2%,-6%,-1%,72% (active),-2%,4%,91.8% (active)
O=C(O)CCCc1ccc2c(c1Br)C=CC2,10%,68%,72.3% (active),13%,72% (active),63.6%,11%,73% (active),87.2% (active),11%,74% (active),72.9% (active),8%,86% (active),94% (active),3%,76% (active),79.6% (active)
NC(=O)NC(CC(=O)O)C(=O)O (configuration not stated),-6%,12%,-19.9%,-7%,-4%,-4.35%,-8%,-5%,-6%,-3%,-4%,65.8%,3%,-6%,-29.8%,-8%,4%,-1.7%
c1ccc(-c2cnc3nc4ccccc4nc3n2)cc1,-7%,89% (active),94.9% (active),4%,76% (active),50.6%,12%,73% (active),95.8% (active),-11%,3%,36.5%,16%,77% (active),92% (active),7%,93% (active),89.5% (active)
O=[N+]([O-])c1cc2cccnc2c2ncccc12,-8%,-15%,63%,-43%,-18%,41.1%,-5%,20%,81.2% (active),-8%,21%,62.2%,-21%,-86%,34.4%,4%,22%,76.2% (active)
O=C(Cl)c1cc(-c2ccc(Cl)cc2)nc2c(Cl)cccc12,6%,98% (active),72.5% (active),11%,99% (active),61.2%,5%,99% (active),84.8% (active),3%,99% (active),42.4%,4%,99% (active),74.2% (active),9%,99% (active),87.2% (active)
CN(C)C1CCC(N=Nc2cc([N+](=O)[O-])ccc2C(=O)O)CC1 (configuration not stated),-7%,55%,86.2% (active),7%,23%,56.7%,-2%,49%,83.6% (active),1%,18%,15.6%,7%,87% (active),94.3% (active),-1%,61%,84.9% (active)
c1ccc2c(c1)Nc1cc3ccccc3cc1N2,41%,91% (active),74% (active),30%,61%,43.1%,11%,47%,36.3%,-9%,41%,22.9%,39%,80% (active),43.1%,37%,75% (active),61.6%
